Consider 27 compounds from PubChem BioAssay (NCATS).

Inconclusive results are not listed. Calls of active or inactive are those of the source. Unless noted, calls come from the whole dose curve; as a rule, active = well fitted curve in the direction sought with a large enough effect; inconclusive = small, poorly fitted or top-dose-only effect, or another doubt; inactive = no such curve, though single readings can be large; an effect the other way counts as inactive or inconclusive.

Assay [1] in a line: Cytometry Cell-Based qHTS for Inhibitors of the mTORC1 Signaling Pathway in MEF cells (AID 2668). Note: potency is the fitted concentration of half-maximal effect. An outline of the steps:
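WT MEFs (Tsc2-/-, p53-/- stably re-expressing WT Tsc2) in DMEM + 10% FBS received compounds 24 hrs after plating, for 24 hrs at 37 degree Celsius. Fixed cells stained with Alexa-488 anti-phospho-rpS6 Ser235/236 and propidium iodide; laser-scanning cytometry read-out.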
In general terms: qHTS replaces the single test concentration by a dilution series.

The nature of assay [2]: Validation screen for small molecules that induce DNA re-replication in MCF 10A normal breast cells (AID 463097). Note: nearly all actives have a fitted effect of over 60% in size. Note: potency is the fitted concentration of half-maximal effect. An outline of the steps: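 Readout: Hoechst nuclear fluorescence intensity, 405 ex / 500-530 em, by scanning plate imager; re-replication scored as increase in nuclei with elevated DNA content. Cells exposed to compound 48 hr, 37 C, 5% CO2 beforehand.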
In assay [3] the target is Ubiquitin carboxyl-terminal hydrolase 2 (Homo sapiens) (UniProt O75604). Description: qHTS Validation Assay for Inhibitors of Ubiquitin-specific Protease USP2a Using CHOP2 as the Reporter (AID 463106). Note: potency is the fitted concentration of half-maximal effect. An outline of the steps: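 Fluorescence read-out at Ex 485nm/Em 531nm after 60min RT, following addition of 25nM Ub-CHOP2 plus 25nM reporter substrate to USP2 core (10nM) pretreated 30min with compound. Data normalized to NEM full inhibition; concentration-response curves fitted.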

The target of assay [4] is DNA polymerase III PolC-type (Bacillus subtilis (strain 168)) (UniProt P13267). As to the kind of experiment: qHTS Validation Assay for the Inhibitors of DNA Replication in Gram-Positive Bacteria (AID 485295).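 Note: PicoGreen fluorescence of double-stranded DNA made on primed circular M13 template; series mostly up to about 57 µM.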 An outline of the steps: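 Reconstituted B. subtilis holoenzyme (Pol III, beta clamp, SSB, primase) was preincubated with compound at room temperature, then given single-stranded circular M13Gori plus dNTPs and NTPs. EDTA-containing PicoGreen stopped the reaction, and dsDNA product was read by fluorescence.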

A short description of assay [5]: qHTS Validation Assay to Find Inhibitors of Chronic Active B-Cell Receptor Signaling (AID 485345; active = well fitted curve in the direction sought with a large enough effect in the main read-out, with a control signal flat, not every such curve was filed as active). In short, it runs like this: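 TMD8 ABC-DLBCL cells stably carrying doxycycline-inducible IkappaBalpha–green luciferase fusion plus unfused red luciferase; compounds 46 uM to 3 nM, 4 h at 37C with doxycycline. Corrected green/red luminescence ratio normalized to 10 uM MG-132 and basal cell wells; curves fitted.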

Assay [6] deals with Beta-2 adrenergic receptor (Homo sapiens) (UniProt P07550). Description: qHTS validation assay of beta-arrestin-biased ligands of beta2-adrenergic receptor (AID 485366). An outline of the steps: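 Agonist activity is measured as luciferase luminescence downstream of beta-arrestin recruitment to recombinant beta2-AR in Tango cells. Exposure lasts 18 hr at 37 degrees C, and curves are categorized by r2, response size and activity.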

Assay [7] in a line: Quantitative high throughput screen for delayed death inhibitors of the malarial parasite plastid, 96 hour incubation (AID 488745). Note: nearly all actives have a fitted effect of over 70% in size. Note: potency is the fitted concentration of half-maximal effect. In short, it runs like this:
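Luciferase-expressing P. falciparum, infected RBCs 2% Hct/0.1% parasitemia (final); 96 h cpd exposure, 37 C, 5% CO2; RPMI 1640 + 0.5% Albumax, bicarbonate, gentamycin. Readout: luminescence loss = growth inhibition.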

Assay [8] is described as follows: Quantitative high throughput screen for delayed death inhibitors of the malarial parasite plastid, 48 hour incubation (AID 488752). Note: nearly all actives have a fitted effect of over 65% in size. Note: potency is the fitted concentration of half-maximal effect. An outline of the steps: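 Luciferase-expressing P. falciparum in RBCs, 2% Hct, 0.1% parasitemia final; RPMI 1640 + 0.5% Albumax; 48 h, 37 C, 5% CO2; luminescence readout, signal drop = growth inhibition.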
The target in assay [9] is Tumor susceptibility gene 101 protein (Homo sapiens) (UniProt Q99816). As to the kind of experiment: qHTS Validation Assay for Iinhibitors of HIV-1 Budding by Blocking the Interaction of PTAP/TSG101 (AID 485342; calls by dose curve). An outline of the steps: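 Tsg101 binding domain (10 uM final) in pH 7.5 HEPES/NaCl/Tween 20/EDTA/TCEP buffer was mixed with pin-transferred compounds, then FITC-labeled PTAP peptide (50 nM final) was added; after 20 min at r.t., fluorescence polarization was read.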

Assay [10] addresses ATP-dependent 6-phosphofructokinase (Trypanosoma brucei brucei) (UniProt O15648). As to the kind of experiment: qHTS Validation Assay to Find Inhibitors of T. brucei phosphofructokinase (AID 485368). Note: potency is the fitted concentration of half-maximal effect. An outline of the steps:
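Inhibition derived from concentration-response curves of luminescence, ranked by r2, response size and curve class; the underlying reaction used 1.25 nM PFK, 0.1 mM ATP and 0.5 mM F6P, 45 min, room temperature.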

Tumor susceptibility gene 101 protein (Homo sapiens), sequence (Q99816 whole entry, looked up, the tested form may be a part): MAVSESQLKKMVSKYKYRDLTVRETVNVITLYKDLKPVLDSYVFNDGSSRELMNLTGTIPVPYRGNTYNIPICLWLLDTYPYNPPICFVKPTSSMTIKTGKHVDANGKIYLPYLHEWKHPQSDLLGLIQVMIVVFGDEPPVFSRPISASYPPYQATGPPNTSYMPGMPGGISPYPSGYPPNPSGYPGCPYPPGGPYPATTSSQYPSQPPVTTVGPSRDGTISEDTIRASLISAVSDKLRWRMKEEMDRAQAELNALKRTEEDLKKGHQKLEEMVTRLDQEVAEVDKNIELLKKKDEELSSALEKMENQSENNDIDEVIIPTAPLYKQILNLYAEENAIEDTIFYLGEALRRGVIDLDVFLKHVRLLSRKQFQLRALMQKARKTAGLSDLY
DNA polymerase III PolC-type (Bacillus subtilis (strain 168)), sequence (P13267 whole entry, looked up): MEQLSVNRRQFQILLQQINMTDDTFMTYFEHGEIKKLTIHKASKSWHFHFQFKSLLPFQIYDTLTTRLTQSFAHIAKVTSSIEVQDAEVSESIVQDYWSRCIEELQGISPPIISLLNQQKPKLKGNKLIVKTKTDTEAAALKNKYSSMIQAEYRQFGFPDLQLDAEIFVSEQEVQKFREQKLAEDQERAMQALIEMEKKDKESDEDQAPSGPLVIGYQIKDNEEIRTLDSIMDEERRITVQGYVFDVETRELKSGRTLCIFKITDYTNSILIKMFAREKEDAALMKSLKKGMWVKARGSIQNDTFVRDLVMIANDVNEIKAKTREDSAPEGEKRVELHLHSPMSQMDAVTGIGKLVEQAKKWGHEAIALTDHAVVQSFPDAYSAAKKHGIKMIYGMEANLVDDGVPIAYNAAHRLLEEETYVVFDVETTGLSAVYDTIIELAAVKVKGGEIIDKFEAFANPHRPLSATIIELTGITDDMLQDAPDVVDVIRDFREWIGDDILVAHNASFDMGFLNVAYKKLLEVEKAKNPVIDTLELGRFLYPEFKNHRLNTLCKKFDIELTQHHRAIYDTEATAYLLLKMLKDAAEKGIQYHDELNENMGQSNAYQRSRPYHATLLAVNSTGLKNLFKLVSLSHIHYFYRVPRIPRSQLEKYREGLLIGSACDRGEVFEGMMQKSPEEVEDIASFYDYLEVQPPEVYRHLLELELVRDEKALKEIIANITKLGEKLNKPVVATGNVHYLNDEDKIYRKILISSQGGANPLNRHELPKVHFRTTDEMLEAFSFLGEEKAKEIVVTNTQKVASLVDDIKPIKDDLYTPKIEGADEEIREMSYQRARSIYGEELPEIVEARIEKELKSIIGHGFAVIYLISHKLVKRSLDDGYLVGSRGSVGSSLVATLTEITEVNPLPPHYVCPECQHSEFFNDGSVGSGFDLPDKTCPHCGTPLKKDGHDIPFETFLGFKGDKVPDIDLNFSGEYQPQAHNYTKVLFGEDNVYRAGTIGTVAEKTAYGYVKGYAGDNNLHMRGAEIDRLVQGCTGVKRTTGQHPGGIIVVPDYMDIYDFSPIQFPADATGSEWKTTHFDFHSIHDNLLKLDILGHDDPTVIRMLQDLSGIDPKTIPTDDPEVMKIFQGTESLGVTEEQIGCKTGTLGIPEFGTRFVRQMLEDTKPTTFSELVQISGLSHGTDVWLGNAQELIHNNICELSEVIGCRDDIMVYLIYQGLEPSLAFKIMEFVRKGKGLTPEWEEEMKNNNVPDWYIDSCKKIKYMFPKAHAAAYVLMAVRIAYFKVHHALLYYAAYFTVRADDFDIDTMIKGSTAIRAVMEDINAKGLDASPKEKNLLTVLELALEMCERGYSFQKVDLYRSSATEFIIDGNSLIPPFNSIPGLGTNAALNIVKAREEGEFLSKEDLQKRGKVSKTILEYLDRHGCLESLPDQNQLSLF
ATP-dependent 6-phosphofructokinase (Trypanosoma brucei brucei), sequence (O15648 whole entry, looked up): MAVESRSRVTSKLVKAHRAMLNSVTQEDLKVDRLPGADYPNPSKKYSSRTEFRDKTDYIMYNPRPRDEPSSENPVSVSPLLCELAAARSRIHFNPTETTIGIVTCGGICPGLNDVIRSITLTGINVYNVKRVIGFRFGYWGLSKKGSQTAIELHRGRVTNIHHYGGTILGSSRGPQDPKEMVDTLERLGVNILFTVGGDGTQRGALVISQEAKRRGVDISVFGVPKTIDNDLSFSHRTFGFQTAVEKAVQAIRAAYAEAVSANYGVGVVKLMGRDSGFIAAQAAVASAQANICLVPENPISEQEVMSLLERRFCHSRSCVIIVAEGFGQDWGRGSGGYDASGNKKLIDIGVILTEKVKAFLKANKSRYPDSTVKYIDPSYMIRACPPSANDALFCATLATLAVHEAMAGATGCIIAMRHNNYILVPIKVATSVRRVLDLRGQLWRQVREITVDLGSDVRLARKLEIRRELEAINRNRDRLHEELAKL
Beta-2 adrenergic receptor (Homo sapiens), sequence (P07550 whole entry, looked up): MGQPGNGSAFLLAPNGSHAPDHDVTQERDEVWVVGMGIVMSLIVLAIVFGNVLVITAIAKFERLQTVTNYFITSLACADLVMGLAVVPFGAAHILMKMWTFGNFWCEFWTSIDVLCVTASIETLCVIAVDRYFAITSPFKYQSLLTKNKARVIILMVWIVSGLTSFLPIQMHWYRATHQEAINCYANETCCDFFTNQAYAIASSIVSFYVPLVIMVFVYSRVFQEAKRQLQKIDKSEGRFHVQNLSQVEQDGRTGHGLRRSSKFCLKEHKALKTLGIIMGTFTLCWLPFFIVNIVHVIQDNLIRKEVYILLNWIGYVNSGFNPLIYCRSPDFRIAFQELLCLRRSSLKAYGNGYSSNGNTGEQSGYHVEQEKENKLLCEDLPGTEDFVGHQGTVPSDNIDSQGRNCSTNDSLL
Ubiquitin carboxyl-terminal hydrolase 2 (Homo sapiens), sequence (O75604 whole entry, looked up): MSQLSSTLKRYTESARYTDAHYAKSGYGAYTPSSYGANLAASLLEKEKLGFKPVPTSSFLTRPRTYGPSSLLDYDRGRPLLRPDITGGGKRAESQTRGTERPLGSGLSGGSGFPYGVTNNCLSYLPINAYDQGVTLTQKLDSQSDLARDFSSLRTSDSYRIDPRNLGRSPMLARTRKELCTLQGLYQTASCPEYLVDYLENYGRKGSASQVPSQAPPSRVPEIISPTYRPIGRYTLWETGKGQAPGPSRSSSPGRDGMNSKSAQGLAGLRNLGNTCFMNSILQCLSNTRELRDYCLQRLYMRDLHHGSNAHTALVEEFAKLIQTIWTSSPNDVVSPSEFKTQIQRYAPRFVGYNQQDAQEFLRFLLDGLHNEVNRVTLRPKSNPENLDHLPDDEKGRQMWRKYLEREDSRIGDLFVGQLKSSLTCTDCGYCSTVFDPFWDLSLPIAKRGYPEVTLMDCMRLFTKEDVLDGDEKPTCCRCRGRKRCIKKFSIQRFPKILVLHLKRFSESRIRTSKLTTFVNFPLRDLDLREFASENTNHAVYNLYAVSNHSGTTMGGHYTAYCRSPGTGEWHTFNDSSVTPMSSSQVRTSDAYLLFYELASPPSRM

With `O=C(O)CC[C@@H](C(=O)O)N1C(=O)c2ccccc2C1=O`, the Potency entry in assay [1], in assay [2], in assay [3], in assay [4], in assay [7] and in assay [8] was “inactive” in each case. The outcome in assay [5] and in [6] was inactive.
As for `OC[C@H]1O[C@@H](n2cnc3c(NC4CCCCC4)ncnc32)[C@H](O)[C@@H]1O`, the Potency entry in assay [1], in assay [2], in [3], in assay [4], in assay [7] and in assay [8] was “inactive” each time. Further, the outcome in assay [9] and in assay [6] was inactive.
With `NC(CCCP(=O)(O)O)C(=O)O` (stereo unspecified), the Potency result in assay [1], in [2], in [3], in [4], in [7] and in assay [8] was “inactive” in each case. Further, the call in [5] and in assay [6] was inactive.
In the case of `CN(C)CCCO[C@@H]1[C@H]2OC(C)(C)O[C@H]2O[C@@H]1[C@H](O)CO`, the Potency result in assay [1], in assay [3] and in assay [4] was “inactive” each time. For the same compound, the outcome in [9], in assay [5] and in assay [6] was inactive.
With `COC(=O)c1c(C)[nH]c(C)c1C(=O)c1ccccc1Cc1ccccc1`, the Potency result in assay [1], in assay [2], in assay [3] and in assay [4] was “inactive” in each case. The call in assay [6] was inactive. The Potency in assay [7] is 11.7 µM (active); in assay [8] it was 9.28 µM (active).
On to `NCCSSCCN`, for which the Potency entry in assay [1], in assay [2], in assay [3], in assay [4], in assay [10] and in assay [7] was “inactive” each time. Also, the Potency entry in assay [8] is “inactive”. Further, the compound was called inactive in assay [5] and in [6].
Regarding `OCC1O[C@H](O)C(Cl)C(O)C1O` (stereo partly specified), the Potency entry in [1], in assay [2], in assay [3], in assay [4], in assay [7] and in assay [8] was “inactive” each time. Moreover, the compound was called inactive in assay [9] and in [6].
On to `CC(C)Cc1ccc([C@H](C)C(=O)O)cc1`, for which the Potency result in [1], in assay [2], in [4], in [7] and in assay [8] was “inactive” in each case. In addition, the call in assay [9], in assay [5] and in assay [6] was inactive.
For the compound `C[N+]1(C)C2CC(OC(=O)[C@H](CO)c3ccccc3)CC1C1OC12` (stereo partly specified), the Potency entry in assay [1], in [3] and in assay [4] was “inactive” throughout. The compound was classed as inactive in assay [9], in [5] and in [6].
As for `Cc1cc(NC2CCCCC2)nc(-n2nc(C)cc2C)n1`, the Potency result in [1], in assay [3] and in assay [4] was “inactive” throughout. Besides, the compound was called inactive in [9], in [5] and in assay [6].
As for `N#C/C(=C\c1ccc(O)c(O)c1)C(=O)c1ccc(O)c(O)c1`, the Potency entry in [1], in assay [2] and in [8] was “inactive” each time. In addition, the Potency is 1.17 µM (active) in [3] and 0.675 µM (active) in [10]. Also, the outcome in assay [5] and in [6] was inactive.
With `O=C(c1ccc(OCCCc2cnc[nH]2)cc1)C1CC1`, the Potency entry in assay [1], in assay [3] and in [4] was “inactive” in each case. Besides, the call in [9], in assay [5] and in assay [6] was inactive.
As to `CC(=O)N[C@H](C(=O)O)C(C)(C)SN=O`, the Potency entry in assay [1], in [2], in assay [3], in [4], in [7] and in assay [8] was “inactive” each time. The result in [6] was inactive.
For the compound `CN1CCC[C@H]1c1cccnc1`, the Potency entry in assay [1], in assay [2], in [3], in assay [4], in [10] and in [7] was “inactive” throughout. For the same compound, in assay [8], the Potency entry is “inactive”. In addition, the compound was classed as inactive in [5] and in assay [6].
As to `C=C[C@H]1CN2CC[C@@H]1C[C@@H]2[C@@H](O)c1ccnc2ccc(OC)cc12`, the Potency entry in assay [1], in assay [4] and in assay [10] was “inactive” throughout. Moreover, the compound was called inactive in [9], in assay [5] and in assay [6].
In the case of `N.N.N.N.N.N.N.N.N.N.N.N.N.N.O.O.[Ru+4].[Ru+5].[Ru+5]`, in [1], the Potency entry is “inactive”. The compound was classed as inactive in assay [9] and in [6].
Take `NCCCS(=O)(=O)O`: the Potency result in [1], in [3], in [4] and in [8] was “inactive” throughout. Besides, the compound was classed as inactive in assay [5] and in [6].
Regarding `COc1ccccc1N1CCN(CCCCNS(=O)(=O)c2cccc3c(N(C)C)cccc23)CC1`, in assay [1], the Potency is 16.5 µM (active). The Potency entry in assay [3], in assay [4], in assay [7] and in assay [8] was “inactive” throughout. Also, the compound was classed as inactive in assay [9] and in assay [6].
As for `CO/N=C(\C(=O)N[C@@H]1C(=O)N2C(C(=O)O)=C(COC(C)=O)CS[C@H]12)c1csc(N)n1` (stereo in doubt), the Potency entry in assay [2], in assay [7] and in [8] was “inactive” in each case.
On to `C[N+](C)(C)CCOP(=O)(O)OP(=O)([O-])OC[C@H]1O[C@@H](n2ccc(N)nc2=O)[C@H](O)[C@@H]1O`, for which the Potency result in assay [1], in assay [3], in [4] and in assay [10] was “inactive” throughout. Moreover, the compound was classed as inactive in assay [5] and in [6].
In the case of `S=C(S)OC1CC2CC1C1CCCC21` (stereo unspecified), the Potency result in [1], in [3], in [4], in assay [10], in [7] and in [8] was “inactive” each time. For the same compound, the result in [6] was inactive.
Turning to `O=[N+]([O-])c1ccc(CSc2ncnc3c2ncn3[C@@H]2O[C@H](CO)[C@@H](O)[C@H]2O)cc1`, the Potency entry in assay [1], in assay [3] and in [4] was “inactive” each time. Besides, the compound was called inactive in assay [9] and in assay [6]. In addition, the Potency in assay [10] is 15.1 µM (active).
Regarding `O=C1C(SCCO)=C(SCCO)C(=O)c2ccccc21`, the values for the Potency in assay [2] and in assay [10] were 3.98 µM (active) and 12 µM (active), respectively. The Potency result in [3] and in assay [4] was “inactive” each time. In addition, the result in assay [9] and in assay [6] was inactive.
Take `CCCCC/C=C\CC(O)/C=C/c1cccc(CC(O)CCCCO)n1` (stereo unspecified): the Potency result in assay [2], in assay [3], in [4], in [10] and in assay [8] was “inactive” in each case. For the same compound, the compound was classed as inactive in assay [9] and in assay [6].
As for `CCCN(CC1CC1)c1nc(C)nc(Nc2c(Cl)cc(Cl)cc2Cl)c1Cl`, the Potency entry in assay [1], in assay [3] and in assay [4] was “inactive” each time. In addition, the outcome in assay [5] and in [6] was inactive. Also, the Potency was 2.33 µM (active) in assay [7] and 2.62 µM (active) in [8].
For the compound `Cc1ccccc1CNc1ncnc2c1ncn2C1OC(CO)C(O)C1O` (stereo unspecified), the Potency entry in assay [1], in [3], in assay [4], in [7] and in [8] was “inactive” each time. The compound was classed as inactive in assay [9] and in assay [6].
Regarding `CN1CCc2cc(O)c(O)cc2C(c2ccccc2)C1` (stereo unspecified), the Potency entry in assay [2], in [3], in [4] and in [7] was “inactive” in each case. Further, the call in assay [9], in assay [5] and in [6] was inactive.
